Screening data (PubChem BioAssay)
A selection: hits, their analogues and other compounds. The true share with any hit is near 7.4%.
SMN2 splice up: SMN2 splice variant enhancement; HEK293 SMN2-luciferase splicing reporter, luminescence, 30-36 h; Potency, µM (titrated, usually from 46.1 µM), most hits filed as activators; 210,000 tested, 2.8% active; further: nearly all actives have a fitted effect of over 55% in size
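qHTS luciferase splicing reporter: luminescence rises when SMN2 exon 7 is included in transfected HEK293 cells. Compound exposure lasted 30-36 h at 37C, with 4.5 mM final sodium butyrate as control, followed by a ONE-Glo read.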
FLuc counter: counter-screen for miR-21 project: firefly luciferase inhibitors or activators. P08659. purified FLuc, Km substrates, luminescence inhibition. Potency, µM (top dose mostly 57.5 µM), actives largely listed as inhibitors. 360,000 tested, 6.9% active. AID 588342; further: nearly all actives have a fitted effect of over 55% in size
Target sequence (P08659 whole entry, looked up): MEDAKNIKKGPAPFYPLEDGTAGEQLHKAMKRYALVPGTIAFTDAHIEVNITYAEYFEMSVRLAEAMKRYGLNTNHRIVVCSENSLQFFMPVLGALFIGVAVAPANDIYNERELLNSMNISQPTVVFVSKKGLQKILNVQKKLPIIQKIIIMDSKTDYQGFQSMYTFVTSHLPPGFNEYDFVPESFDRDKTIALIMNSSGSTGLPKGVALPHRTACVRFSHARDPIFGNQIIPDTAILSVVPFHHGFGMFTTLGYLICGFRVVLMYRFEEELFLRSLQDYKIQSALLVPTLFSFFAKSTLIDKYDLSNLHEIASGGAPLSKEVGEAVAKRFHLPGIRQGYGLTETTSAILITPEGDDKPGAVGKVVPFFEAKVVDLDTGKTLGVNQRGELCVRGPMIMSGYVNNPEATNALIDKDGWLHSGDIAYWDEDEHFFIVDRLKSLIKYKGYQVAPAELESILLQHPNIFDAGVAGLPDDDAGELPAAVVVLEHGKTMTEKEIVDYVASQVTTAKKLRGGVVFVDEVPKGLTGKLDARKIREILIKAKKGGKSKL
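Biochemical qHTS of compounds, final roughly 60 µM downward over six points, against 10 nM purified firefly luciferase using Km concentrations of substrates (10 uM D-luciferin, 10 uM ATP) in Tris acetate pH 7.5 buffer; luminescence output.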
Rab9 prom act: activates the Rab9 promoter. Huh7 Rab9 promoter-luciferase reporter, luminescence, 24 h. AID 485297. Potency, µM (top dose mostly 9.22 µM), most hits filed as activators. 320,000 tested, 2.8% active; further: nearly all actives have a fitted effect of over 60% in size
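Measured in stably transfected Huh7 cells bearing a Rab9 promoter–luciferase construct: 24 h compound treatment at 37 °C, followed by luminescence detection.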
NPC1 prom act: activators of NPC1 promoter. Potency, µM (top dose mostly 9.22 µM), actives largely listed as activators. Huh7 NPC1 promoter luciferase reporter, 24 h. AID 485313. 320,000 tested, 2.4% active; further: nearly all actives have a fitted effect of over 60% in size
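Cells: Huh7 expressing luciferase under the NPC1 promoter, 1500/well. Seeded 2 h, compound added, incubated 24 h at 37 °C. Luciferase reagent, 10 min ambient, then luminescence.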
ELG1 genotoxic: induces genotoxicity in HEK293T cells with luciferase-tagged ELG1; 330,000 tested, 1.3% active; Potency, µM (highest dose often 46 µM), usual class: activators; HEK293T ELG1-luciferase reporter, luminescence, 16 h; AID 504466; further: nearly all actives have a fitted effect of over 60% in size
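16 hr compound incubation (37 °C, 5% CO2) of HEK293T cells carrying luciferase-tagged ELG1; luciferase then measured by ONE-Glo luminescence after 30 min at RT.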
Hits are given with their value; i = inactive; ? = inconclusive; nt = no result given; [ ] = dose if it differs, or a comment. The call rests on the fitted dose curve; in most records, active means well fitted curve in the direction sought with a large enough effect; inconclusive means small, poorly fitted or top-dose-only effect, or another doubt; inactive means no such curve, though single readings can be large; an effect the other way counts as inactive or inconclusive.

SMILES | SMN2 splice up | FLuc counter | Rab9 prom act | NPC1 prom act | ELG1 genotoxic
Cn1nnnc1SCCCNCc1cc(Cl)ccc1OCc1ccccc1 | nt | i | nt | nt | nt
CCN(CC)C(=O)COc1ccc(-c2ccccc2)cc1 | i | 13µM | ? | ? | ?
Fc1cccc(/C=N/Nc2ccc3ccccc3n2)c1 | 2.5µM | 0.48µM | ? | 1.1µM | ?
CNS(=O)(=O)c1cccc(C(=O)OCC(=O)Nc2ccc(OC)cc2[N+](=O)[O-])c1 | i | i | i | i | i
CCN1CCN(CC(=O)Nc2c(OC)cccc2OC)CC1 | nt | i | i | i | i
Cc1ccccc1OCC(=O)OCC(=O)c1ccc(OCc2ccccc2)cc1 | 14µM | i | ? | ? | ?
CC[C@@H](C)[C@@H](C(=O)N1CCNCC1)n1cc(CCC(=O)O)nn1 | nt | i | i | i | i
CCc1cc(Br)ccc1NC(=S)NCCc1ccccc1 | nt | i | i | i | i
CCN1CCN(c2ccc(NC(=O)c3ccc4c(c3)OCO4)cc2)CC1 | 16µM | 17µM | ? | ? | 9.2µM
O=C(N/N=C/c1ccc(O)c(O)c1)NC12CC3CC(CC(C3)C1)C2 | nt | i | i[1.84 µM] | i | i
COc1ccc(-n2nc([N+](=O)[O-])c(=NCCC3=CCCCC3)n2O)cc1 | ? | ? | 3.55µM | ? | ?
CN(C)S(=O)(=O)Nc1ccc2c(c1)Cc1ccccc1-2 | ? | 26.9µM | i | i | ?
CCOc1ccc2nc(C)cc(Nc3ccccc3OCC)c2c1 | i | i | nt | nt | nt
CC(C)C(=O)Nc1nnc(SCC(=O)Nc2ccc3c(c2)OCO3)s1 | i | i | i | i | i
COc1ccc(/C=C/C(=O)c2ccc3c(c2)OCO3)cc1OC | nt | 15.1µM | i | i | ?
O=C(COc1ccc(Br)cc1Br)NC1CCCC1 | i | 17µM | i | i | i
Cc1cc(C)c2c(CC(=O)Nc3ccccc3C(F)(F)F)coc2c1 | i | i | nt | nt | nt
CCOC(=O)c1sc(N2N=C(C)C(N=Nc3cccc(C)c3)C2=O)nc1C (stereo not drawn) | nt | 6.7µM | i | i | i
CC(C)COC(=O)NC1c2ccccc2Oc2ccccc21 | nt | i | i | i | i
Cc1ccc2nc(NCc3ccccc3)[nH]c2c1 | 8.9µM | 9.5µM | ? | i | 11µM
O=C(CN1C(=O)c2ccccc2S1(=O)=O)Nc1ccc([N+](=O)[O-])cc1 | nt | nt | nt | nt | i
CC(C)=CCCC1(C)C=Cc2c(c(C)cc3c2[nH]c2cc(O)ccc23)O1 (stereo not drawn) | nt | ? | i | i | i
CCC(=O)Nc1ccc(C(=O)Nc2ccc3c(c2)OCO3)cc1 | i | ? | i | i | i
O=C(c1cc(-c2ccc(Cl)cc2)on1)N1CCCCCC1 | nt | 1.9µM | 1.1µM | 0.79µM | 4.6µM
COc1ccccc1C(=O)ON=C1c2ccccc2-c2ccccc21 | i | 21µM | i | i | i
SMILES | SMN2 splice up | FLuc counter | Rab9 prom act | NPC1 prom act | ELG1 genotoxic
Cc1cccc(C)c1Nc1c(-c2ccc(N3CCOCC3)cc2)nc2cnccn12 | nt | ? | i | i | i
O=C(Cn1ccc([N+](=O)[O-])n1)N1CCCCCC1 | i | i | i | i | i
O=C(COC(=O)c1ccc(Cl)s1)c1cc2ccccc2o1 | i | 24µM | i | i | i
COc1ccccc1CCC(=O)N(C)C1CCCN(Cc2ccccc2F)C1 (stereo not drawn) | nt | i | i | i | i
O=C(COc1ccc(Br)cc1Cl)NC(=O)NC1CCCC1 | nt | 9.5µM | ? | i | ?
C/C(=N\Nc1nc(C)cc(-c2ccccc2)n1)c1ccccc1 | nt | 2.7µM | i | i | i
CN(C)CCNC(=O)c1ccc(Cn2c(SCc3ccc(F)cc3)nc3cccnc32)cc1 | nt | 6µM | nt | nt | nt
Cc1ccc2nc(SCC(=O)N3CCN(c4ccccc4)CC3)[nH]c2c1 | nt | i | i | i | i
CN(C)Cc1ccccc1-c1ccc2ncnc(N3CCOCC3)c2c1 | i | nt | nt | nt | nt
Cc1nnc(C)n1/N=C/c1ccc2c(c1)OCCO2 | i | i | i | i | ?
CCOC(=O)C1(Cc2cccc(OC)c2)CCCN(Cc2cc(OC)c(O)c(OC)c2)C1 (stereo not drawn) | nt | i | i | i | i
CCn1c(/C=C/c2c(C)[nH]c3ccccc23)nc2ccccc2c1=O | i[1.84 µM] | i | i | i | i
CC1(C)CC(=O)c2sc(NC(=O)c3ccc4ncsc4c3)nc2C1 | 11µM | 1.9µM | ? | ? | ?
COc1cc(OC)c(C(=O)O/N=C(\N)c2ccc(C)cc2)cc1OC | nt | ? | i | i | i
O=C1CSC(c2cccnc2)N1Cc1ccc(Cl)c(Cl)c1 (stereo not drawn) | nt | i | i | i | i
CN1CCN(/N=C/c2ccc(OCc3ccccc3)cc2)CC1 | nt | 9.5µM | 2.8µM | 3.5µM | ?
O=C(/C=C/c1cccs1)c1ccc([N+](=O)[O-])cc1 | nt | 4.3µM | i | i | i
Cc1ccc(C)c(N2CCN(c3ccncc3N)CC2)c1 | nt | i | i | i | i
Cc1cc(C(=O)CNCc2ccco2)c(C)n1-c1ccc(F)cc1 | i | 3.4µM | 2µM | 1.6µM | ?
Nc1nc(Nc2ccccc2Br)nc(C(F)(F)F)n1 | i | ? | i | i | ?
COc1ccc(-c2csc3ncnc(N4CCN(c5ccccc5[N+](=O)[O-])CC4)c23)cc1 | nt | i | i | i | i
COc1ccccc1C(CNc1ccc(S(=O)(=O)N2CCCC2)cc1[N+](=O)[O-])N(C)C (stereo not drawn) | nt | i | i | i | i
O=C(Nc1ccc(N2CCOCC2)cc1)c1ccc(Br)o1 | nt | 4.26µM | 0.282µM | 0.447µM | ?
O=C(Nc1cccc(C(F)(F)F)c1)Nn1cnnc1 | nt | i | i | i | i
Cc1cc(/C=C2/C(=O)N(C)C(=S)N2C)c(C)n1C1CC1 | 12.6µM | 3.01µM | 2µM | 2.82µM | 18.4µM
SMILES | SMN2 splice up | FLuc counter | Rab9 prom act | NPC1 prom act | ELG1 genotoxic
CN1CCN(c2ccc(NC(=O)c3ccc4ccccc4c3)cc2)CC1 | nt | 1.9µM | 0.562µM | 0.316µM | 1.83µM
COc1cc(/C=N/NC(=O)c2cc(-c3cccs3)nc3ccccc23)ccc1O | nt | 6.7µM | i | i | i
Cc1ccc2cccc(N=Cc3c(C)[nH]n(-c4ccccc4)c3=O)c2n1 | nt | 17µM | i | i | ?
O=C(Nc1ccccc1Br)c1ccc(N2CCCC2=O)cc1 | nt | 15.1µM | 2.51µM | ? | ?
COc1cc(-c2nc(-c3ccc4c(c3)-c3ccccc3S4(=O)=O)c(-c3ccccc3)[nH]2)cc(OC)c1OC | i | 4.8µM | i | i | i
O=c1c2cc(F)ccc2sn1-c1ccccc1 | nt | ? | i | i | i
COc1ccc2nc(SCC(=O)C(C)(C)C)[nH]c2c1 | nt | ? | 2.2µM | 2µM | 15µM
CCN(CC)c1ccc(/C=N/NC(=O)c2c(-c3ccccc3)noc2C)cc1 | nt | i | i | i | i
O=C(O)c1cc(-c2ccc(Cl)s2)nc2ccccc12 | ? | 15µM | i | i | i
COC(=O)Cc1c(C)nc2nc(-c3ccccc3)[nH]n2c1=O | i | 16.9µM | i | i | i
Clc1cc(Cl)c2nc(N3CCCCC3)sc2c1 | ? | 8.49µM | 3.98µM | 2.82µM | ?
COc1cc(C(=O)Oc2ccc3ccc(O)cc3c2)cc(OC)c1OC | nt | i | i | i | ?
COc1cc(C=O)ccc1OCc1ccccc1Br | ? | 9.53µM | ? | ? | ?
